In PubChem BioAssay (NCI):
“And” between values parts separate entries of the source, which are not always exact repeats. Identical values can stand only once. This is part of a sample that, as a whole, favours compounds with a hit. Of some 83,000 tested, about 20% had one in any assay.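 Growth was measured after 48 h exposure to one concentration of compound in 96-well plates. Values under 10 count as active.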 The source made the active and inactive calls.

Assays:
Assay in all cases: NCI-60 one-dose screen, 48 h (100 = growth as untreated, 0 = no growth, -100 = all killed)
Conditions in all cases: 10 µM unless noted
NCI-H23 lung = test system: NCI-H23 lung
NCI-H226 lung = test system: NCI-H226 lung
NCI-H322M lung = test system: NCI-H322M lung
HOP-62 NSCLC = test system: HOP-62 NSCLC
NCI-H460 lung = test system: NCI-H460 lung
HOP-92 NSCLC = test system: HOP-92 NSCLC
NCI-H522 lung = test system: NCI-H522 lung
A549/ATCC NSCLC = test system: A549/ATCC NSCLC
786-0 renal = test system: 786-0 renal
COLO 205 colon = test system: COLO 205 colon

Row | Compound | growth (NCI-H23 lung) | growth (NCI-H226 lung) | growth (NCI-H322M lung) | growth (HOP-62 NSCLC) | growth (NCI-H460 lung) | growth (HOP-92 NSCLC) | growth (NCI-H522 lung) | growth (A549/ATCC NSCLC) | growth (786-0 renal) | growth (COLO 205 colon)
1 | CCCCCn1sc(=O)n(Cc2ccc(CNC(=O)C(C)c3ccc(CC(C)C)cc3)cc2)c1=O (stereo not given) | 102% (inactive) and -73.4% (active) | 94.3% (inactive) and 37.3% (inactive) | 99.5% (inactive) and 67.6% (inactive) | 99.1% (inactive) and -43.2% (active) | 102% (inactive) and 22.9% (inactive) | 73.6% (inactive) and -66.2% (active) | 85.4% (inactive) and -59.6% (active) | 97.4% (inactive) and -19.1% (active) | 95.8% (inactive) and -86.5% (active) | 122% (inactive) and -57.5% (active)
2 | CCN(CC)CCCC(C)N(Cc1ccccc1)CC(O)c1ccc(Cl)cc1 (stereo not given) | 106% (inactive) and 101% (inactive) | 98.9% (inactive) and 110% (inactive) | 114% (inactive) and 98% (inactive) | 97.3% (inactive) and 92.8% (inactive) | 101% (inactive) and 116% (inactive) | 71.7% (inactive) and 95.2% (inactive) | 107% (inactive) and 89.8% (inactive) | 103% (inactive) and 96.7% (inactive) | 108% (inactive) and 96.8% (inactive) | 103% (inactive) and 111% (inactive)
3 | COc1cc2c(Nc3ccc(Cl)c(Cl)c3F)ncnc2cc1OCC1C[C@@H]2CN(C)C[C@@H]2C1 (stereo not given in full) | -82.2% (active) and 40% (inactive) | -65.1% (active) and 46% (inactive) | -96.4% (active) and 21.5% (inactive) | -87.2% (active) and 16.6% (inactive) | -79.4% (active) and 21.6% (inactive) | -84.5% (active) and 16.3% (inactive) | -80.7% (active) and -36.8% (active) | -92.8% (active) and 15.8% (inactive) | -91.9% (active) and -22.5% (active) | -84.6% (active) and -25.1% (active)
4 | CN1CCN(C2CCN(C(=O)Nc3cc(Oc4ccc(NC(=O)C5(C(=O)Nc6ccc(F)cc6)CC5)c(F)c4)ccn3)CC2)CC1 | -44.6% (active) and 73.4% (inactive) | -4.95% (active) and 76.4% (inactive) | -27.6% (active) and 94% (inactive) | -68.7% (active) and 110% (inactive) | -50.4% (active) and 77.2% (inactive) | -43.2% (active) and 68.1% (inactive) | -66.2% (active) and 80.8% (inactive) | -13.9% (active) and 90.3% (inactive) | -72.9% (active) and 110% (inactive) | -78.3% (active) and 85.6% (inactive)
5 | O=C(N/N=C/c1ccc2c(c1)OCO2)c1ccncc1 | 99% (inactive) and 101% (inactive) | 108% (inactive) and 93.3% (inactive) | 114% (inactive) and 94.6% (inactive) | 99.5% (inactive) and 108% (inactive) | 101% (inactive) and 111% (inactive) | 106% (inactive) and 70.1% (inactive) | 77.8% (inactive) and 96.3% (inactive) | 108% (inactive) and 109% (inactive) | 109% (inactive) and 101% (inactive) | 101% (inactive) and 110% (inactive)
6 | O=C(N/N=C/c1cccc2ccccc12)C1CC1 | 104% (inactive) and 89.3% (inactive) | 104% (inactive) and 92.2% (inactive) | 98.1% (inactive) and 101% (inactive) | 104% (inactive) and 116% (inactive) | 113% (inactive) and 104% (inactive) | 97.8% (inactive) and 95.1% (inactive) | 98.8% (inactive) and 103% (inactive) | 100% (inactive) and 89.2% (inactive) | 99.9% (inactive) and 99% (inactive) | 112% (inactive) and 117% (inactive)
7 | Cc1ccc2nc3c(nc2c1)-c1cccc2cccc-3c12 | 89.5% (inactive) | 86.3% (inactive) | 74.6% (inactive) | 101% (inactive) | 72.4% (inactive) | 89.8% (inactive) | 66.4% (inactive) | 74.4% (inactive) | 105% (inactive) | 70.2% (inactive)
8 | CC(CN=Cc1ccccc1O)N=Cc1ccccc1O (stereo not given) | 101% (inactive) and 102% (inactive) | 92.6% (inactive) and 91.4% (inactive) | 79.2% (inactive) and 113% (inactive) | 98.9% (inactive) and 104% (inactive) | 107% (inactive) and 100% (inactive) | 85.4% (inactive) | 75.7% (inactive) and 106% (inactive) | 107% (inactive) and 117% (inactive) | 104% (inactive) and 109% (inactive) | 98.5% (inactive)
9 | CC(C)Cc1ccc(C(C)C(=O)NCc2ccc(Cn3c(=O)sn(CCCI)c3=O)cc2)cc1 (stereo not given) | 92% (inactive) and -78.3% (active) | 83.8% (inactive) and 4.03% (active) | 98.2% (inactive) and 59.4% (inactive) | -56.2% (active) | 99.6% (inactive) and 3.28% (active) | 73.6% (inactive) and -67.5% (active) | 69% (inactive) and -55.6% (active) | 95.4% (inactive) and -54.7% (active) | 94.3% (inactive) and -88.9% (active) | -62.4% (active)
10 | COc1cc(Nc2nc3ccccc3nc2NS(=O)(=O)c2ccc(NC(=O)c3ccc(C)c(OC)c3)cc2)cc(OC)c1 | 48.3% (inactive) and 19.8% (inactive) | 70.8% (inactive) and 6.54% (active) | 49.3% (inactive) and -6.86% (active) | 44.1% (inactive) and -1.64% (active) | 44.4% (inactive) and 10.5% (inactive) | -26.5% (active) | 40.9% (inactive) and 2.82% (active) | 50.2% (inactive) and -9.71% (active) | 69.5% (inactive) and -19.2% (active) | 66% (inactive) and -11.6% (active)
11 | Cc1cc(=O)[nH]c(O)c1C#N | 103% (inactive) and 97.6% (inactive) | 103% (inactive) and 101% (inactive) | 95.5% (inactive) and 99% (inactive) | 96.6% (inactive) and 101% (inactive) | 105% (inactive) and 104% (inactive) | 106% (inactive) and 52% (inactive) | 101% (inactive) and 96.9% (inactive) | 102% (inactive) and 95.3% (inactive) | 97.7% (inactive) and 98.5% (inactive) | 111% (inactive) and 104% (inactive)
12 | C#CCN(C)Cc1ccccc1 | 106% (inactive) and 104% (inactive) | 91.6% (inactive) and 95.2% (inactive) | 99.3% (inactive) and 450% (inactive) | 93.5% (inactive) and 89.6% (inactive) | 110% (inactive) and 104% (inactive) | 100% (inactive) | 100% (inactive) and 92.5% (inactive) | 102% (inactive) and 101% (inactive) | 95.5% (inactive) and 70.4% (inactive) | 108% (inactive) and 122% (inactive)
13 | O=C(Nc1cccc(Cl)c1)c1cc2ccccc2cc1O | 4.9% (active) and 9.55% (active) | 45.8% (inactive) and 40.6% (inactive) | 15% (inactive) and -3.24% (active) | 37.7% (inactive) and 15.1% (inactive) | 5.98% (active) and 5.93% (active) | -30.8% (active) and -32.5% (active) | 1.12% (active) and 2.91% (active) | 20.7% (inactive) and 9.25% (active) | 53.6% (inactive) and 17.3% (inactive) | 104% (inactive) and 42.6% (inactive)
14 | CN(C)c1ccc(C(=C2C=CC(=[N+](C)C)C=C2)c2ccccc2Cl)cc1 | -52.2% (active) and -82.2% (active) | -41.3% (active) and -56.5% (active) | -7.26% (active) and 10.3% (inactive) | -43.7% (active) and -94.3% (active) | -60.8% (active) and -49.7% (active) | -78.2% (active) and -72% (active) | -57.4% (active) and -56.5% (active) | -55.9% (active) and -34.5% (active) | -88.2% (active) and -100% (active) | -89.1% (active) and -90% (active)
